Results filed as inconclusive are left out. Active and inactive are the calls of the source. Calls come from the whole dose curve; as a rule, active = well fitted cell-killing curve with a large enough effect in the repeat runs; inconclusive = weak or mixed curves; inactive = flat fitted curve, though single readings scatter.
Test: qHTS RealTime-Glo MT Cell Viability Assay in HepG2 cells - 24 hour (AID 1224867); note: nearly all actives have a fitted effect of over 50% in size
Conditions: RealTime-Glo luminescence; series mostly up to 76.8 µM
Text: U.S. Tox21 Program National Center for Advancing Translational Sciences [NCATS] NIH Chemical Genomics Center [NCGC] U.S. Environmental Protection Agency [EPA] National Institutes of Environmental Health Sciences [NIEHS] National Toxicology Program [NTP] U.S. Food and Drug Administration [FDA] Tox21 Assay Overview: Measure of cell viability is critical in the cell-base assay. Analysis of cell viability is necessary for the characterization of cell responses to cytotoxic drugs and environmental stress. A RealTime-Glo MT Cell Viability Assay to monitor cell viability in real time of continues cell culture during 40 hours of compound treatment was used to screen Tox21 10K library compounds in HepG2 cells. The RealTime-Glo MT Cell Viability Assay is a nonlytic, homogeneous, bioluminescent method to measure cell viability in real time using a simple, plate-based method. The assay involves adding NanoLuc luciferase and a cell-permeant prosubstrate to cells in culture. Viable cells reduce the proprietary prosubstrate to generate a substrate for NanoLuc luciferase. This substrate diffuses from cells into the surrounding culture medium, where it is rapidly used by the NanoLuc Enzyme to produce a luminescent signal. The signal correlates with the number of viable cells, making the assay well suited for cytotoxicity studies.
Tox21 Assay Protocol Summary: The mixture of HepG2 cell suspension and reagents were dispensed at 600cells/6 ul/well in 1536-well tissue culture treated black solid bottom plates using a Multidrop dispenser. After the assay plates were incubated at a 37 C/5% CO2 incubator for 5 hours, 23 nL of compounds dissolved in DMSO, positive and negative controls was transferred to the assay plate by a pintool work station. The plates were incubated at 37 C for 40 hours. The luminescence intensity were measured at 0h, 8h, 16h, 24h, 32h and 40h time points using ViewLux plate reader during compound treatment.
With CCN(CC)c1ccc(C(=O)c2ccccc2C(=O)O)c(O)c1 the outcome was “inactive”. With O=C(O)c1cc(=O)c2c(OCC(O)COc3cccc4oc(C(=O)O)cc(=O)c34)cccc2o1 the outcome was “inactive”. With O=C(OCCOCCOC(=O)c1ccccc1)c1ccccc1 the outcome was “inactive”. For C=C(C)C(=O)OCCOCCOCCOC(=O)C(=C)C, the outcome was “inactive”. With C=C(C)C(=O)O[C@H]1C[C@@H]2CC[C@@]1(C)C2(C)C the outcome was “inactive”. For C/C=C1/CC2C=CC1C2 (stereo not given), the outcome was “inactive”. With O=C(Oc1ccccc1)c1ccccc1 the outcome was “inactive”. For Cc1ccc2oc(=O)ccc2c1, the outcome was “inactive”. For CCCCCCCCCCCCS, the outcome was “inactive”. In the case of CCCCCC(N)=O, the outcome was “inactive”. With CC(C)(C)[C@@H](O)[C@@H](Cc1ccc(Cl)cc1)n1cncn1 the outcome was “inactive”. In the case of CCc1ccc(CCOc2ccc(CC3SC(=O)NC3=O)cc2)nc1 (stereo not given), the outcome was “inactive”. For CCCCC(CC)COC(=O)C(C#N)=C(c1ccccc1)c1ccccc1 (stereo not given), the outcome was “inactive”. With C#C[C@]1(O)CC[C@H]2[C@@H]3CCC4=CC(=O)CC[C@@H]4[C@H]3CC[C@@]21C the outcome was “inactive”. In the case of O=C(CC(C(=O)OC1CCCCC1)S(=O)(=O)O)OC1CCCCC1 (stereo not given), the outcome was “inactive”. With C[C@H]1C[C@H]2[C@@H]3CCC4=CC(=O)C=C[C@]4(C)[C@@]3(F)[C@@H](O)C[C@]2(C)[C@@]1(O)C(=O)CO the outcome was “inactive”. For O=P(OC(CCl)CCl)(OC(CCl)CCl)OC(CCl)CCl, the outcome was “inactive”. In the case of CC(C)c1ccc(S(=O)(=O)O)cc1, the outcome was “inactive”. For Nc1cc([N+](=O)[O-])ccc1O, the outcome was “inactive”. In the case of Oc1cccc2ccccc12, the outcome was “inactive”. In the case of CC(c1cc2ccccc2s1)N(O)C(N)=O (stereo not given), the outcome was “inactive”. For CN(C)CCCN, the outcome was “inactive”. With CN(C)CCC(c1ccccc1)c1ccccn1 (stereo not given) the outcome was “inactive”. With c1ccc(OCCOc2ccccc2)cc1 the outcome was “inactive”. In the case of O=c1[nH]c(=O)n([C@H]2CCCO2)cc1F, the outcome was “inactive”. In the case of CCCCC(CC)COC(=O)CS (stereo not given), the outcome was “inactive”. With CC1CCC2CC1C2(C)C (stereo not given) the outcome was “inactive”. For O=C(O)c1ccccc1C(c1ccc(O)cc1)c1ccc(O)cc1, the outcome was “inactive”. For OCc1cccnc1, the outcome was “inactive”. For CCC(O)OCCCOC (stereo not given), the outcome was “inactive”. In the case of CCCCCCCC(=O)OC, the outcome was “inactive”. For COc1ccc2cc([C@H](C)C(=O)O)ccc2c1, the outcome was “inactive”. In the case of O=c1[nH]nnc2ccccc12, the outcome was “inactive”. For O=C(O)c1cc(O)c(O)c(O)c1, the outcome was “inactive”. In the case of C#CCN(C)Cc1ccccc1, the outcome was “inactive”. With CN(C)CCC(c1ccc(Cl)cc1)c1ccccn1 (stereo not given) the outcome was “inactive”. With c1ccc2scnc2c1 the outcome was “inactive”. In the case of Cc1ccc(S(N)(=O)=O)cc1, the outcome was “inactive”. For CC1=CC(=O)NS(=O)(=O)O1, the outcome was “inactive”. For C=C(C)C(=O)Nc1ccc(Cl)c(Cl)c1, the outcome was “inactive”.

— PubChem BioAssay (Tox21)
